# Experimental data as given in the supplement of paper PMC4206461.
# A number with no mark means an inactive call.
# System: Pseudomonas aeruginosa PA14 dppA1-A5 penta mutant + pBBR5.DppA1 (PA14_58350)
# Experiment: respiration area under curve with compound as sole nitrogen source, 24 h (OmniLog AUC (arbitrary units)); higher = more respiration / better utilisation as nitrogen source, active = 2000 or more
# Experimental: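 Biolog Phenotype MicroArray plates PM6-PM8: each di/tripeptide is the sole nitrogen source. Tetrazolium reduction was read in the OmniLog for 24 h at 37°C and summarised as area under the respiration curve (arbitrary units). Values below 2000 count as no respiration. Strain is the SBP penta mutant complemented with DppA1 on a plasmid under its native promoter. Lys/His/Cys peptides are excluded.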
row,Structure (SMILES),respiration area under curve
1,CSCC[C@H](N)C(=O)NCC(=O)O (plate: PM7),3910 (active)
2,NC(=O)CC[C@H](N)C(=O)N[C@@H](CCC(=O)O)C(=O)O (plate: PM8),7630 (active)
3,N[C@@H](CCC(=O)O)C(=O)N[C@@H](CCC(=O)O)C(=O)O (plate: PM6),263
4,C[C@H](N)C(=O)N[C@@H](Cc1ccccc1)C(=O)O (plate: PM6),6990 (active)
5,C[C@H](N)C(=O)N[C@@H](CCC(N)=O)C(=O)O (plate: PM8),10400 (active)
6,CC(C)C[C@H](N)C(=O)N[C@H](CC(C)C)C(=O)O (plate: PM8),284
7,CC(C)CC(N)C(=O)NC(CC(=O)O)C(=O)O (stereo not given) (plate: PM6),4660 (active)
8,NCC(=O)N[C@@H](CO)C(=O)O (plate: PM6),6080 (active)
9,CSCC[C@H](N)C(=O)N[C@@H](Cc1ccc(O)cc1)C(=O)O (plate: PM8),780
10,CC(C)C(NC(=O)C1CCCN1)C(=O)O (stereo not given) (plate: PM8),5180 (active)
11,N[C@@H](Cc1ccccc1)C(=O)N[C@@H](Cc1ccc(O)cc1)C(=O)O (plate: PM8),2050 (active)
12,CC[C@H](C)[C@H](N)C(=O)NCC(=O)O (plate: PM6),2560 (active)
13,C[C@@H](O)[C@H](N)C(=O)NCC(=O)O (plate: PM7),6220 (active)
14,CC[C@H](C)[C@H](NC(=O)[C@@H](N)C(C)C)C(=O)O (plate: PM7),6870 (active)
15,CC[C@H](C)[C@H](N)C(=O)N[C@H](C(=O)O)[C@@H](C)CC (plate: PM6),1010
16,CC(C)[C@H](N)C(=O)N[C@@H](Cc1ccc(O)cc1)C(=O)N[C@H](C(=O)O)C(C)C (plate: PM8),7350 (active)
17,NCC(=O)N[C@H](CO)C(=O)O (plate: PM8),408
18,CC[C@H](C)[C@H](N)C(=O)N[C@@H](Cc1c[nH]c2ccccc12)C(=O)O (plate: PM6),287
19,CC(C)[C@H](N)C(=O)N[C@@H](CCC(=O)O)C(=O)O (plate: PM8),2880 (active)
20,NC(N)=NCCC[C@H](N)C(=O)N[C@@H](Cc1c[nH]c2ccccc12)C(=O)O (plate: PM6),7290 (active)

row,Structure (SMILES),respiration area under curve
1,CC(C)[C@H](N)C(=O)N[C@@H](CCCN=C(N)N)C(=O)O (plate: PM7),12100 (active)
2,CSCC[C@H](N)C(=O)N1CCC[C@H]1C(=O)O (plate: PM7),8590 (active)
3,N[C@@H](CC(=O)O)C(=O)N[C@@H](Cc1ccccc1)C(=O)O (plate: PM6),1720
4,NC(=O)C[C@H](NC(=O)[C@@H]1CCCN1)C(=O)O (plate: PM8),11600 (active)
5,CC[C@H](C)[C@H](N)C(=O)N[C@H](C(=O)O)C(C)C (plate: PM6),2860 (active)
6,C[C@H](N)C(=O)N[C@H](C(=O)O)[C@@H](C)O (plate: PM6),4830 (active)
7,N[C@@H](CC(=O)O)C(=O)NCC(=O)O (plate: PM8),2620 (active)
8,CC(C)[C@H](NC(=O)[C@@H](N)CCC(=O)O)C(=O)O (plate: PM6),2600 (active)
9,C[C@H](N)C(=O)N1CCC[C@H]1C(=O)O (plate: PM6),10700 (active)
10,N[C@@H](Cc1c[nH]c2ccccc12)C(=O)N[C@@H](CCC(=O)O)C(=O)O (plate: PM7),1070
11,CC[C@H](C)[C@H](N)C(=O)N[C@@H](CC(C)C)C(=O)O (plate: PM8),4900 (active)
12,CC(C)C[C@H](NC(=O)[C@@H](N)CO)C(=O)O (plate: PM7),6240 (active)
13,N[C@@H](CC(=O)O)C(=O)N[C@@H](CC(=O)O)C(=O)O (plate: PM6),197
14,NCC(=O)N[C@@H](Cc1ccccc1)C(=O)N[C@@H](Cc1ccccc1)C(=O)O (plate: PM8),5190 (active)
15,CSCC[C@H](N)C(=O)N[C@@H](Cc1c[nH]c2ccccc12)C(=O)O (plate: PM7),2980 (active)
16,O=C(O)[C@H](Cc1ccc(O)cc1)NC(=O)[C@@H]1CCCN1 (plate: PM7),11800 (active)
17,CSCCC(N)C(=O)NC(CCCN=C(N)N)C(=O)O (stereo not given) (plate: PM7),13200 (active)
18,C[C@H](NC(=O)[C@@H](N)CCC(=O)O)C(=O)O (plate: PM8),7690 (active)
19,C[C@H](N)C(=O)N[C@@H](CCC(=O)O)C(=O)O (plate: PM6),6760 (active)
20,CC(C)C[C@H](N)C(=O)NCC(=O)O (plate: PM6),5940 (active)
